Results taken from PubChem BioAssay (NCI).
Where “and” joins values, the source holds several entries; their conditions need not be identical. Equal entries are not always repeated. Compounds without any hit were thinned out: in the full panel of roughly 83,000, 20% have a hit.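 Percent growth is the endpoint: 0 to 100 indicates growth inhibition (40 means 60% inhibition), 0 means no net growth, and negative values indicate cell death.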 A structure can be active in one record and inactive in another. Calls of active or inactive are those of the source. The calls were made as follows: active = growth percent below 10; inactive = the rest.

system: MDA-MB-468 breast; test: NCI-60 one-dose screen, 48 h (100 = growth as untreated, 0 = no growth, -100 = all killed); details: 10 µM unless noted

**Q.** How did the growth turn out when `COc1ccn2c(C(C)=O)cc(C(=O)c3ccc4c(c3)Sc3ccccc3N4)c2c1` was run?
**A.** The growth was -4.11% (active).

**Q.** `CCOC(=O)CCC(=O)P(=O)(O)O` was tested. Which growth did it give?
**A.** Its growth is 114% (inactive).

**Q.** How did the growth turn out when `NC(=NC1C2CC3CC(C2)CC1C3)Nc1ccc(I)cc1` (stereo not given) was run?
**A.** Its growth is -3.88% (active).

**Q.** For `COc1cc(CC(=O)n2ncc3ccc(N)cc32)cc(OC)c1OC`, which growth is on record?
**A.** Its growth is 94.8% (inactive).

**Q.** With `CC(C)(C)OC(=O)N1Cc2cc3ccccc3nc2C1CO` (stereo not given) as the compound, how does the growth read?
**A.** Its growth is 71.7% (inactive).

**Q.** Which growth does the source give for `Cc1[nH]c(C(=O)Nc2ccc(C(N)=O)cc2OC(C)C)c(Cl)c1Cl` here?
**A.** The growth was 68.4% (inactive).

**Q.** `Nc1ccn([C@@H]2O[C@H](COP(=O)(O)O[C@@H]3C[C@H](n4cc(F)c(=O)[nH]c4=O)O[C@@H]3COP(=O)(O)O[C@@H]3C[C@H](n4cc(F)c(=O)[nH]c4=O)O[C@@H]3COP(=O)(O)O[C@@H]3C[C@H](n4cc(F)c(=O)[nH]c4=O)O[C@@H]3COP(=O)(O)O[C@@H]3C[C@H](n4cc(F)c(=O)[nH]c4=O)O[C@@H]3COP(=O)(O)O[C@@H]3C[C@H](n4cc(F)c(=O)[nH]c4=O)O[C@@H]3COP(=O)(O)O[C@@H]3C[C@H](n4cc(F)c(=O)[nH]c4=O)O[C@@H]3COP(=O)(O)O[C@@H]3C[C@H](n4cc(F)c(=O)[nH]c4=O)O[C@@H]3COP(=O)(O)O[C@@H]3C[C@H](n4cc(F)c(=O)[nH]c4=O)O[C@@H]3COP(=O)(O)O[C@@H]3C[C@H](n4cc(F)c(=O)[nH]c4=O)O[C@@H]3COP(=O)(O)O[C@@H]3C[C@H](n4cc(F)c(=O)[nH]c4=O)O[C@@H]3COP(=O)(O)OCCOCCOCCOCCOCCOCCO)[C@H](O)C2O)c(=O)n1` (stereo not given in full) was tested. Which growth did it give?
**A.** Its growth is 77% (inactive).

**Q.** For `COc1cc(-c2nn(-c3cccc(NC(=O)Nc4cccc(C(F)(F)F)c4)c3)cc2-c2ccncc2)ccc1Cl`, which growth is on record?
**A.** The growth was -27.6% (active).

**Q.** How did the growth turn out when `C=CCn1c(SCC(=O)Nc2ccc(C(=O)/C=C/c3cc(OC)c(OC)c(OC)c3)cc2)nnc1-c1cc(OC)c(OC)c(OC)c1` was run?
**A.** The growth was 26.1% (inactive).

**Q.** For `Cc1nc(N=C(N)N)nc2ccc3ccccc3c12`, which growth is on record?
**A.** The growth was -55.8% (active).

**Q.** `O=c1oc2ccc(Cl)cc2c(=O)n1-c1ccc(I)cc1F` was tested. Which growth did it give?
**A.** Its growth is 1.73% (active).

**Q.** How did the growth turn out when `C=CCn1c(C)nc2cc(Nc3nc(N4CCCC4)nc4ccccc34)ccc21` was run?
**A.** Its growth is 105% (inactive).

**Q.** `C#C[C@]1(O)CC[C@H]2[C@@H]3CC=C4c5sc(Nc6cc(F)ccc6F)nc5CC[C@]4(C)[C@H]3CC[C@@]21C` was tested. Which growth did it give?
**A.** Its growth is -45.6% (active).

**Q.** `CCOC(=O)C1CSC(C)(C(=O)OCC)N1` (stereo not given) was tested. Which growth did it give?
**A.** The growth was 105% (inactive).

**Q.** `O=c1c2ccccc2oc2ccc(OCCCCCN3CCCCCC3)cc12` was tested. Which growth did it give?
**A.** The growth was 49.8% (inactive).

**Q.** Which growth does the source give for `CCOC(=O)c1ccc2n1CCCc1cnc(NC(C)=O)nc1-2` here?
**A.** Its growth is 96.1% (inactive).

**Q.** Which growth does the source give for `CCC(=O)C(CC)c1cccc(OC)c1` (stereo not given) here?
**A.** Its growth is 102% (inactive).

**Q.** For `Cn1c(N)c(N=Nc2ccc(S(=O)(=O)Nc3nccs3)cc2)c(=O)n(C)c1=O`, which growth is on record?
**A.** The growth was 116% (inactive).

**Q.** For `O=C(/C=C/c1ccc(B(O)O)cc1)/C=C/c1ccc(B(O)O)cc1`, which growth is on record?
**A.** Its growth is 1.24% (active).

**Q.** `O=C(CNc1nnc(-c2cccnc2SCc2ccccc2)s1)Nc1nc(Cl)cc(Cl)n1` was tested. Which growth did it give?
**A.** Its growth is 112% (inactive).

**Q.** With `O=C(CSc1nc(-c2ccccc2)cc(=O)[nH]1)Nc1nc(-c2ccccc2)cs1` as the compound, how does the growth read?
**A.** The growth was 96.6% (inactive).

**Q.** For `N=c1ccc2nc3c(cc(N)c4ccccc43)oc-2c1`, which growth is on record?
**A.** Its growth is -78.4% (active).

**Q.** With `CC(/C=C1\SC(=S)N(CC(=O)NC(Cc2c[nH]c3ccccc23)C(=O)O)C1=O)=C\c1ccccc1` (stereo not given) as the compound, how does the growth read?
**A.** The growth was 95.1% (inactive).

**Q.** For `Oc1c(I)cc(I)cc1CN(Cc1ccccn1)Cc1ccccn1`, which growth is on record?
**A.** Its growth is 8.74% (active).

**Q.** How did the growth turn out when `CC(=O)c1cc2c(N)c(C(=O)Nc3cccc4ccccc34)sc2nc1C` was run?
**A.** The growth was 4% (active).

**Q.** With `O=C(CO)C(O)C(O)C(O)C(O)CO` (stereo not given) as the compound, how does the growth read?
**A.** The growth was -18.1% (active) and 102% (inactive).

**Q.** For `Cc1cc2c(c(C)c1Cl)C(=O)/C(=C/c1cccc([N+](=O)[O-])c1)O2`, which growth is on record?
**A.** Its growth is 92.2% (inactive).

**Q.** Which growth does the source give for `Cc1ccc(Nc2nc(-c3ccc(F)cc3)c(C#N)c(=O)n2C)cc1` here?
**A.** Its growth is 62.1% (inactive).

**Q.** `Nc1cc(C(=O)N/N=C\c2ccc(OC(F)F)c(OC3CCCC3)c2)nn1CC(O)c1ccccc1` (stereo not given) was tested. Which growth did it give?
**A.** The growth was 106% (inactive).

**Q.** For `Cc1ccc(/C=C/C(=O)c2ccc(N)cc2)c(C)c1`, which growth is on record?
**A.** The growth was 88.7% (inactive).
